Measurements taken from PubChem BioAssay (EPA / NIEHS).
Calls of active or inactive are those of the source. How the source made its calls: active means hit-call score of the fitted dose curve at least 0.9, where 1 is the maximum; inactive means score below 0.9.

What was measured:
[1] = ATG_Ets_CIS: Attagene CIS-FACTORIAL HepG2 Assay for human Erythroblast Transformation Specific (ETS) (AID 2282941); settings: HepG2 ETS cis-reporter transcription, actives raise or lower the signal
Outline: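 RT-PCR/capillary electrophoresis fluorescence read-out of reporter mRNA; HepG2 transient multi-reporter transfection; 24 h compound exposure; gain or loss of signal fitted bidirectionally relative to DMSO.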

[2] = target: Hepatocyte nuclear factor 3-beta (Homo sapiens) (UniProt Q9Y261); assay: ATG_FoxA2_CIS: Attagene CIS-FACTORIAL HepG2 Assay for human Forkhead box A2 (FOXA2) (AID 2282942); settings: HepG2 cis-reporter transcription factor activity, 24 h; actives raise or lower the signal
Hepatocyte nuclear factor 3-beta (Homo sapiens), sequence (Q9Y261 whole entry, looked up): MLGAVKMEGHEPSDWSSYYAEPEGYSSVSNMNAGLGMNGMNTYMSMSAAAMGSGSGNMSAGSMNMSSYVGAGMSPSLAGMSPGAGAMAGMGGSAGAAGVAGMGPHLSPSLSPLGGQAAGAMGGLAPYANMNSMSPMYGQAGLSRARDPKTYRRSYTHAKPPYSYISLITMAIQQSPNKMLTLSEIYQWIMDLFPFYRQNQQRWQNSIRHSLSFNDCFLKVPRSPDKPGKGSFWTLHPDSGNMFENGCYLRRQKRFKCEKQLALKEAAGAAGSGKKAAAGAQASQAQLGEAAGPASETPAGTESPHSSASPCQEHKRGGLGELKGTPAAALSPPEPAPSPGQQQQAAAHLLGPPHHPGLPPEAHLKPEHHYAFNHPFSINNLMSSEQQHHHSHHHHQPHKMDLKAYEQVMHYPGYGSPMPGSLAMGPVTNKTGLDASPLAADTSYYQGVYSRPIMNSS
Outline: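 HepG2 transiently transfected with a multiplexed cis-promoter reporter library read endogenous FOXA2 activity. After 24 h compound exposure, reporter mRNA was quantified by RT-PCR, HpaI digestion and capillary electrophoresis. Bidirectional fit against DMSO.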

[3] = ATG_GATA_CIS: Attagene CIS-FACTORIAL HepG2 Assay for human GATA Binding Protein (AID 2282944); settings: HepG2 GATA cis-element reporter, Attagene multiplex mRNA; actives raise or lower the signal
Outline: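 Read-out: fluorescent reporter mRNA fragments resolved by capillary electrophoresis after RT-PCR. Human liver HepG2 cells carried transiently transfected cis-regulated reporter constructs; chemicals incubated 24 h; gain or loss of signal fitted relative to DMSO.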

[4] = ATG_GLI_CIS: Attagene CIS-FACTORIAL HepG2 Assay for human Zinc Finger Protein GLI1 (AID 2282945); settings: HepG2, Attagene cis-factorial reporter mRNA, GLI element; actives raise or lower the signal
Outline: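 Bidirectional curve fits relative to DMSO, using reporter mRNA levels from RT-PCR plus capillary electrophoresis. Cells were HepG2 transiently carrying cis-regulated reporter constructs, harvested 24 h after dosing.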

[5] = target: Bile acid receptor (Homo sapiens) (UniProt Q96RI1); assay: ATG_IR1_CIS: Attagene CIS-FACTORIAL HepG2 Assay for human Nuclear Receptor Subfamily 1 Group H Member 4 (NR1H4), IR1 submotif (AID 2282946); settings: IR1 reporter transcription, actives raise or lower the signal
Bile acid receptor (Homo sapiens), sequence (Q96RI1 whole entry, looked up): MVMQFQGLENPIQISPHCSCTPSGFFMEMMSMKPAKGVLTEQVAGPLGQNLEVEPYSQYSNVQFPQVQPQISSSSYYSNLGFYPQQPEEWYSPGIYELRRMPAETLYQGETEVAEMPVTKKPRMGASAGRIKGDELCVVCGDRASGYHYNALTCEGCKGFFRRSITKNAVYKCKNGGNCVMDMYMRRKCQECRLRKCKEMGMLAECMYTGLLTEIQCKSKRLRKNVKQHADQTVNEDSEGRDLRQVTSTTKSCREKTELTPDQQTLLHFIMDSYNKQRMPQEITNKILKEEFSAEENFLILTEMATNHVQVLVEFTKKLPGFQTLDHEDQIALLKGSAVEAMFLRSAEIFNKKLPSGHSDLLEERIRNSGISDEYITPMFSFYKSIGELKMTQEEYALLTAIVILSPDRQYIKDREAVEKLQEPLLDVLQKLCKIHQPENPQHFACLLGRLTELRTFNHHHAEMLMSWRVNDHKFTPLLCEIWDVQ
Outline: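 HepG2 cells transiently transfected with multiplexed cis-element reporter units read endogenous transcription factor activity. After 24 h compound exposure, reporter mRNA was quantified by RT-PCR, fluorescent labelling, HpaI digestion and capillary electrophoresis; bidirectional fitting versus DMSO baseline.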

[6] = ATG_GRE_CIS: Attagene CIS-FACTORIAL HepG2 Assay for human Glucocorticoid Response Elements (GRE) (AID 2282947); settings: HepG2 GRE cis-reporter, Attagene multiplex mRNA; actives raise or lower the signal
Outline: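 Reporter transcripts read by RT-PCR with capillary electrophoresis fluorescence after a 24 h chemical exposure of HepG2 cells transiently transfected with multiple cis-element reporter units. Gain or loss fitted against DMSO.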

[7] = ATG_ISRE_CIS: Attagene CIS-FACTORIAL HepG2 Assay for human Interferon Regulatory Factor 1 (IRF1) binding to an Interferon-Stimulated Response Element (ISRE) (AID 2282948); settings: HepG2 ISRE cis-reporter (Attagene), mRNA transcription readout; actives raise or lower the signal
Outline: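 Read-out: fluorescent RT-PCR products resolved by capillary electrophoresis, reporting endogenous transcription factor activity via ISRE-driven reporter mRNA in transfected HepG2 cells dosed for 24 h; gain or loss fitted relative to DMSO.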

[8] = ATG_FoxO_CIS: Attagene CIS-FACTORIAL HepG2 Assay for human Forkhead box O (FoxO) (AID 2282943); settings: HepG2 Attagene cis-reporter, FoxO element, mRNA; actives raise or lower the signal
Outline: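 HepG2, transient MRTU transfection (cis element, endogenous TFs). Dose 24 h. TriZol RNA → oligo(dT) RT → PCR → 6-FAM primer extension → HpaI cut → CE. Gain/loss vs DMSO.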

[9] = ATG_ERE_CIS: Attagene CIS-FACTORIAL HepG2 Assay for Estrogen Response Element (ERE) (AID 2282940); settings: HepG2 ERE cis-reporter, Attagene RNA transcript; actives raise or lower the signal
Outline: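 Readout: reporter mRNA induction by RT-PCR, FAM-labelled primer extension, HpaI digestion and capillary electrophoresis, 24 h after dosing transfected HepG2 cells. Endogenous transcription factors act on cis-element-regulated reporters. Gain or loss fitted against DMSO.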

c1ccc2c(c1)Oc1ccccc1O2
outcome [1]: inactive
outcome [2]: inactive
outcome [3]: inactive
outcome [4]: inactive
outcome [5]: inactive
outcome [6]: inactive
outcome [7]: inactive

CN(C)C(=S)S
outcome [1]: inactive
outcome [2]: inactive
outcome [8]: inactive
outcome [3]: inactive
outcome [4]: inactive
outcome [7]: inactive

CCN(CCO)CCO
outcome [9]: inactive
outcome [1]: inactive
outcome [2]: inactive
outcome [8]: inactive
outcome [3]: inactive
outcome [4]: inactive
outcome [6]: inactive
outcome [7]: inactive

CCCCOP(=O)(CCCC)OCCCC
outcome [2]: inactive
outcome [8]: inactive
outcome [3]: inactive
outcome [4]: inactive
outcome [5]: inactive
outcome [6]: inactive
outcome [7]: inactive

N#Cc1cccnc1
outcome [9]: inactive
outcome [1]: inactive
outcome [2]: inactive
outcome [8]: inactive
outcome [3]: inactive
outcome [4]: inactive
outcome [5]: inactive
outcome [6]: inactive
outcome [7]: inactive

CCCCC(CC)COC(=O)Cl (stereo unspecified)
outcome [9]: inactive
outcome [1]: inactive
outcome [2]: inactive
outcome [8]: inactive
outcome [3]: inactive
outcome [4]: inactive
outcome [5]: inactive
outcome [6]: inactive
outcome [7]: inactive

O=[N+]([O-])c1cc([As](=O)(O)O)ccc1O
outcome [9]: inactive
outcome [1]: inactive
outcome [2]: inactive
outcome [8]: inactive
outcome [3]: inactive
outcome [4]: inactive
outcome [6]: inactive
outcome [7]: inactive

Cc1ccc(OP(=O)(Oc2ccc(C)cc2C)Oc2ccc(C)cc2C)c(C)c1
AC50 [9]: 5.48 µM (active)
outcome [2]: inactive
outcome [8]: inactive
outcome [3]: inactive
AC50 [4]: 25.7 µM (active)
outcome [5]: inactive
outcome [6]: inactive
outcome [7]: inactive

CCCCOC(=O)COC(=O)c1ccccc1C(=O)OCCCC
outcome [9]: inactive
outcome [1]: inactive
outcome [2]: inactive
outcome [8]: inactive
outcome [3]: inactive
outcome [4]: inactive
outcome [6]: inactive
outcome [7]: inactive

Oc1cc(Cl)c(Cl)cc1Cl
outcome [1]: inactive
outcome [2]: inactive
outcome [8]: inactive
outcome [3]: inactive
outcome [4]: inactive
outcome [7]: inactive
